Results from PubChem BioAssay AID504652 (National Center for Advancing Translational Sciences (NCATS), 2011).
In all, about 360,000 compounds went through this assay and about 11,000 (3.1%) were called active. The entries come from a sample that favours actives as a whole. Values without a mark were called inactive. Cut-off read from the data, not from the text of the source: active = activity change below about -30%; inactive = the rest.

Target: D(1A) dopamine receptor (Homo sapiens) (UniProt P21728)
Sequence (P21728 whole entry, looked up): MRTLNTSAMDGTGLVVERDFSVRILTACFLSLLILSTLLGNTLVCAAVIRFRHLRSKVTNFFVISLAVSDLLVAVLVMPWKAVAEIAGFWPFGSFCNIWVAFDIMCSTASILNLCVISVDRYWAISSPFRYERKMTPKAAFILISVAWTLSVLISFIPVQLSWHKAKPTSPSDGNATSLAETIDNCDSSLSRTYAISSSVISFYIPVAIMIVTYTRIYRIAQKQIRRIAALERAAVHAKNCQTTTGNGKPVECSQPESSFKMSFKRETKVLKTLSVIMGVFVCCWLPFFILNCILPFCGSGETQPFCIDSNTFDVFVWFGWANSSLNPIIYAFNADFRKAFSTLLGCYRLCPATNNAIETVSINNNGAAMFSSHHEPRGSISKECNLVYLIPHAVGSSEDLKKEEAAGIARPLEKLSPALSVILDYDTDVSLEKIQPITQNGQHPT
Assay: Antagonist of Human D 1 Dopamine Receptor: qHTS
Settings: HEK293 TREx D1 cells, calcium flux, dopamine EC80; at 10 µM; stronger effect = lower value
Method in brief: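 Tetracycline-induced HEK293 Trex D1 cells, force-coupled to calcium, dye-loaded; compounds added and read 180 s, then EC80 dopamine added and calcium flux tracked kinetically another 180 s.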
% is set by controls: 0 for no effect and ±100 for the full control effect.

Question: CCOc1ccc(-c2noc(CCC(=O)NC3CCCC3)n2)cc1OC was tested. Which activity change, negative = inhibition did it give?
Answer: Its activity change, negative = inhibition is 5.22%.

Question: Cc1ccc2nc(COc3ccc(NC(=O)COc4ccccc4F)cc3)cc(=O)n2c1 was tested. Which activity change, negative = inhibition did it give?
Answer: The activity change, negative = inhibition was 0.203%.

Question: Cc1cccc(-n2ncc(C(=O)N3CCc4ccccc4C3)c2C2CCN(C(=O)OC(C)(C)C)CC2)c1 was tested. Which activity change, negative = inhibition did it give?
Answer: Its activity change, negative = inhibition is 7.17%.

Question: Which activity change, negative = inhibition does the source give for O=C(O)c1cc(S(=O)(=O)N(Cc2ccccc2)c2cccc(C(F)(F)F)c2)ccc1Cl here?
Answer: The activity change, negative = inhibition was 3.45%.

Question: How did the activity change, negative = inhibition turn out when COc1ccc(CN(C)C(=O)Cc2ccsc2)c(OC)c1OC was run?
Answer: The activity change, negative = inhibition was -6.5%.

Question: With O=C(COc1ccc(Cl)cc1)N(Cc1ccco1)Cc1ccco1 as the compound, how does the activity change, negative = inhibition read?
Answer: Its activity change, negative = inhibition is -16.4%.

Question: How did the activity change, negative = inhibition turn out when Cc1ccc(NC(=O)Nc2ccccc2)c(Br)c1 was run?
Answer: Its activity change, negative = inhibition is -35.1% (active).

Question: O=C(Nc1cccc(O)c1)c1ccc(C(=O)c2ccccc2)o1 was tested. Which activity change, negative = inhibition did it give?
Answer: The activity change, negative = inhibition was -9.29%.

Question: Which activity change, negative = inhibition does the source give for COc1ccccc1C(=O)NCCC(=O)NC(C)CCc1ccccc1 (centres undefined) here?
Answer: Its activity change, negative = inhibition is -3.06%.

Question: For Cc1ccc(CNC(=O)c2c(O)nc3c(C)cccn3c2=O)cc1, which activity change, negative = inhibition is on record?
Answer: Its activity change, negative = inhibition is 16.2%.

Question: Which activity change, negative = inhibition does the source give for Cc1cc(C)cc(NC(=O)Cn2nc(N3CCN(c4ccccc4)CC3)ccc2=O)c1 here?
Answer: Its activity change, negative = inhibition is 25.5%.

Question: How did the activity change, negative = inhibition turn out when CCn1c2ccccc2c2nnc(SCC(=O)O)nc21 was run?
Answer: Its activity change, negative = inhibition is 6.1%.

Question: With O=S(=O)(NCCCN1CCOCC1)c1ccc(F)c(Cl)c1 as the compound, how does the activity change, negative = inhibition read?
Answer: The activity change, negative = inhibition was -34.6% (active).

Question: How did the activity change, negative = inhibition turn out when CCOC(=O)CNC(=O)c1cc2c(=O)n3cccc(C)c3nc2s1 was run?
Answer: The activity change, negative = inhibition was 0.697%.

Question: CCCCC(CC)CNC(=O)C1CCN(S(=O)(=O)c2cccc3nsnc23)CC1 (centres undefined) was tested. Which activity change, negative = inhibition did it give?
Answer: Its activity change, negative = inhibition is 5.74%.

Question: For O=C(CCCN=C1NS(=O)(=O)c2ccccc21)OCC(=O)c1ccc(F)c(F)c1, which activity change, negative = inhibition is on record?
Answer: The activity change, negative = inhibition was -64.4% (active).

Question: Which activity change, negative = inhibition does the source give for CC1(C(=O)NNC(=S)NCC2CCCO2)CC1(Cl)Cl (centres undefined) here?
Answer: Its activity change, negative = inhibition is -33.9% (active).

Question: With O=C(Nc1nncs1)c1cccc(S(=O)(=O)N2CCCCC2)c1 as the compound, how does the activity change, negative = inhibition read?
Answer: The activity change, negative = inhibition was 5.14%.

Question: With Cc1ccc(-c2nc(SCc3ccc(Br)cc3)n3[nH]c(=O)cc3n2)cc1 as the compound, how does the activity change, negative = inhibition read?
Answer: The activity change, negative = inhibition was -5.43%.

Question: With Cc1ccc2c(=O)c(C(=O)c3cccc(Cl)c3)cn(CC(=O)NCc3ccccc3)c2n1 as the compound, how does the activity change, negative = inhibition read?
Answer: Its activity change, negative = inhibition is -33.4% (active).

Question: Which activity change, negative = inhibition does the source give for CCCN(CCC)CCNC(=O)c1ccc2c(c1)NC(=O)C(CS(=O)(=O)Cc1cccc(Br)c1)N2 (centres undefined) here?
Answer: The activity change, negative = inhibition was -3.96%.

Question: O=C(C1CCCN(S(=O)(=O)c2ccccc2)C1)N1CCN(c2ccc(F)cc2)CC1 (centres undefined) was tested. Which activity change, negative = inhibition did it give?
Answer: The activity change, negative = inhibition was -43.7% (active).

Question: Cc1ccc(CNC(=O)Cn2c(=O)ccc3cc(S(=O)(=O)N4CCCC4)ccc32)cc1 was tested. Which activity change, negative = inhibition did it give?
Answer: The activity change, negative = inhibition was 3.17%.

Question: With Nc1nc(CC(=O)CSc2ccc(Cl)cc2)nc(Nc2ccc(F)cc2)n1 as the compound, how does the activity change, negative = inhibition read?
Answer: The activity change, negative = inhibition was -8.8%.

Question: With Cc1nn(Cc2ccccc2)c(C)c1CNC(=O)c1ccc(F)c(S(=O)(=O)N2CCOCC2)c1 as the compound, how does the activity change, negative = inhibition read?
Answer: The activity change, negative = inhibition was -20.4%.

Question: Which activity change, negative = inhibition does the source give for COc1ccc(NC(=O)c2c(C)oc3c2CCCC3)cc1 here?
Answer: Its activity change, negative = inhibition is -45.1% (active).

Question: Which activity change, negative = inhibition does the source give for COc1ccc(NC(=O)CCC(=O)Nc2nnc(C3CCCCC3)s2)cc1 here?
Answer: Its activity change, negative = inhibition is 5.47%.

Question: O=Cc1c(Nc2ccccc2Cl)nc2ccccn2c1=O was tested. Which activity change, negative = inhibition did it give?
Answer: Its activity change, negative = inhibition is 9.2%.

Question: For CC(=O)c1ccc(NC(=O)c2ccc(-n3cncn3)c([N+](=O)[O-])c2)cc1, which activity change, negative = inhibition is on record?
Answer: The activity change, negative = inhibition was 2.28%.

Question: With CCOC(=O)c1ccc(CSc2nnc3cc(C)c4ccccc4n23)cc1 as the compound, how does the activity change, negative = inhibition read?
Answer: Its activity change, negative = inhibition is 11.8%.

Question: How did the activity change, negative = inhibition turn out when COc1ccc(OC)c(NC(=O)CSc2nc3ccccc3nc2N2CCCCC2)c1 was run?
Answer: The activity change, negative = inhibition was -1.47%.

Question: Which activity change, negative = inhibition does the source give for CCc1ccccc1NC(=O)c1cnn(-c2ccc(F)cc2)c1C1CCNCC1 here?
Answer: The activity change, negative = inhibition was -15.1%.

Question: Which activity change, negative = inhibition does the source give for Cn1cc(CNC(=O)c2ccc(OC3CCN(Cc4ccccn4)CC3)cc2)cn1 here?
Answer: Its activity change, negative = inhibition is -41.2% (active).

Question: With Cc1cccc(CSc2nnc(C)c(=O)n2N)c1 as the compound, how does the activity change, negative = inhibition read?
Answer: The activity change, negative = inhibition was -16.8%.

Question: How did the activity change, negative = inhibition turn out when O=CN1CCN(C(=O)c2ccc3c(c2)OCO3)CC1 was run?
Answer: Its activity change, negative = inhibition is 11.7%.

Question: How did the activity change, negative = inhibition turn out when O=C(Nc1ccc(Br)cc1)c1cc2nc(-c3ccccc3)cc(-c3ccccc3)n2n1 was run?
Answer: The activity change, negative = inhibition was -10.1%.

Question: How did the activity change, negative = inhibition turn out when CC(Nc1nc(N2CCCC2)nc2ccccc12)c1ccccc1 (centres undefined) was run?
Answer: The activity change, negative = inhibition was -25.4%.

Question: With Cc1ccc2sc(NNC(=O)c3ccc4c(c3)OCCO4)nc2c1C as the compound, how does the activity change, negative = inhibition read?
Answer: The activity change, negative = inhibition was 23.4%.

Question: How did the activity change, negative = inhibition turn out when Cc1cccc(-c2nnc(SCC(=O)N3CCCc4ccccc43)o2)c1 was run?
Answer: The activity change, negative = inhibition was -12.2%.

Question: For CC1CCCN(Cc2c(O)ccc3c(=O)c(Oc4ccc(C(C)(C)C)cc4)c(C(F)(F)F)oc23)C1 (centres undefined), which activity change, negative = inhibition is on record?
Answer: Its activity change, negative = inhibition is 11.8%.

Question: Which activity change, negative = inhibition does the source give for CCCS(=O)(=O)c1ncc(Cl)c(C(=O)Nc2scc(-c3ccccc3)c2C(=O)OCC)n1 here?
Answer: The activity change, negative = inhibition was -10.7%.

Question: Which activity change, negative = inhibition does the source give for COc1ccc(OC)c(NC(=O)Cn2c(=O)n(Cc3ccccc3)c(=O)c3ccccc32)c1 here?
Answer: Its activity change, negative = inhibition is -5.43%.

Question: How did the activity change, negative = inhibition turn out when COc1ccc(CC(=O)Nc2nnc3n2CCS3)cc1OC was run?
Answer: Its activity change, negative = inhibition is 29.1%.

Question: Cc1ccc(NC(=O)OCCNC(=O)c2ccncc2)cc1 was tested. Which activity change, negative = inhibition did it give?
Answer: Its activity change, negative = inhibition is -26.6%.
